One assay deals with Klebsiella pneumoniae. To be noted: Concentration 32 ug.mL-1;; ASSAY_TEST Inhibition of Bacterial Growth; detection method Absorption (OD600); MEDIA CAMHB; plate type 384well; NBS; CORNING #3640; time 18 hr.
In a further assay the test system is Candida albicans. As to conditions: Concentration 32 ug.mL-1; ASSAY_TEST Inhibition of Fungal Growth; detection method Absorption (OD530).
The test system of the next assay is Cryptococcus neoformans. To be noted: Concentration 32 ug.mL-1; ASSAY_TEST Inhibition of Fungal Growth; detection method Resazurin; Absorption (OD600-OD570); plate type 384well; NBS; CORNING #3640. (In general: Alamar Blue is a resazurin reagent that responds to reducing activity.)

Results with a measured potency or affinity are listed apart.

One may read the Inhibition as the drop in the measured response relative to a control, in per cent. For `Cc1[nH]c2ccccc2c1C(=O)CSc1nnc2c(=O)n(-c3ccccc3)ccn12`, the Inhibition in the assay on Klebsiella pneumoniae is 21.07%; with Candida albicans it was 0.47%; with Cryptococcus neoformans, -10.08%.
On the same counts, the results for `COc1ccc(NC(=O)CSc2nnc3ccc(C(=O)Nc4cccc(F)c4)cn23)cc1` are 4.36%, 3.08% and -2.63%.
For `CCCNC(=O)Cn1nc2nc(Nc3ccc(F)cc3)ccn2c1=O`, the Inhibition in the assay with Klebsiella pneumoniae is recorded as -2.03%; with Candida albicans it was -0.03%; with Cryptococcus neoformans it was -13.31%.
For the compound `CCc1ccccc1Sc1nccn2c(=O)n(CC(=O)Nc3c(C)cccc3C)nc12`, the results for the Inhibition in the assay on Klebsiella pneumoniae, in the assay on Candida albicans and in the assay with Cryptococcus neoformans were 10.25%, 3.49% and -15.72%, respectively.
In the case of `Cc1ccc(-c2cc3c4nn(CC(=O)Nc5ccccc5F)c(=O)n4ccn3n2)cc1C`, the Inhibition in the assay with Klebsiella pneumoniae is on record as 6.53%; with Candida albicans it was -0.75%; in the assay on Cryptococcus neoformans it was -15.58%.
As to `Cc1ccc(CN(c2ccc(C(C)C)cc2)S(=O)(=O)c2cccn3cnnc23)cc1`, the Inhibition with Klebsiella pneumoniae is 23.96%; in the assay on Candida albicans, 3.57%; in the assay on Cryptococcus neoformans, -16.89%.
`CCCCN(C)C(=O)CSc1nnc2c(=O)n(Cc3ccc(F)cc3)ccn12`: the results for the Inhibition with Klebsiella pneumoniae, in the assay with Candida albicans and in the assay on Cryptococcus neoformans were 14.76%, -0.35% and -33.57%, respectively.
For `COc1ccc(-n2ccn3c(-c4ccc([N+](=O)[O-])cc4)nnc3c2=O)cc1`, the Inhibition in the assay with Klebsiella pneumoniae was 13.7%; with Candida albicans it was -0.61%; in the assay with Cryptococcus neoformans it was -26.2%.
Consider `COc1ccc(N(Cc2cccc(C)c2)S(=O)(=O)c2ccc3nnc(C)n3c2)cc1`, for which the results for the Inhibition with Klebsiella pneumoniae, with Candida albicans and with Cryptococcus neoformans were 7.11%, 0.04% and -1.35%, respectively.
For the compound `Cc1ccc(Cn2nc3c(=O)n(-c4ccc(C)c(C)c4)ccn3c2=O)cc1`, the figures for the Inhibition in the assay on Klebsiella pneumoniae, in the assay with Candida albicans and in the assay with Cryptococcus neoformans were 14.01%, 3.7% and -17.46%, respectively.
For the compound `CCCCOc1ccc(-c2cc3c4nnc(SCC(=O)Nc5cc(C)ccc5OC)n4ccn3n2)cc1`, the Inhibition with Klebsiella pneumoniae is listed as -4.93%; in the assay on Candida albicans, 45.46%; with Cryptococcus neoformans, -16.58%.
In the case of `Cc1ccc(Sc2nccn3c(=O)n(CC(=O)N4CCN(c5ccccc5F)CC4)nc23)c(C)c1`, the results for the Inhibition in the assay with Klebsiella pneumoniae, in the assay on Candida albicans and with Cryptococcus neoformans were 9.62%, 0.22% and -25.75%, respectively.
For `CN(C)C(=O)CSc1nnc2c(=O)n(-c3ccc(F)cc3)ccn12`, the figures for the Inhibition in the assay on Klebsiella pneumoniae, in the assay with Candida albicans and with Cryptococcus neoformans were 10.89%, 3.85% and -5.4%, respectively.
`Cc1ccc(CNC(=O)Cn2nc3c(Sc4cccc(F)c4)nccn3c2=O)cc1`: the Inhibition in the assay with Klebsiella pneumoniae is listed as -2.32%; in the assay with Candida albicans, 4.04%; with Cryptococcus neoformans, -11.39%.
For the compound `COc1ccccc1-n1ccn2c(SCc3ccc(C)cc3)nnc2c1=O`, the Inhibition with Klebsiella pneumoniae is 5.79%; with Candida albicans it was 2.57%; in the assay with Cryptococcus neoformans, -9.44%.
As for `CC(C)Cn1c(=O)c2ccc(C(=O)NC3CCCC3)cc2n2c(=O)n(CC(=O)NC3CCCCC3)nc12`, the Inhibition with Klebsiella pneumoniae was 4.14%; with Candida albicans it was -1.41%; in the assay on Cryptococcus neoformans it was -14.36%.
With `CCOc1ccc(-n2ccn3c(SC(CC)C(=O)Nc4cc(F)ccc4F)nnc3c2=O)cc1` (stereo not drawn), the Inhibition with Klebsiella pneumoniae is 11.22%; with Candida albicans it was 0.62%; with Cryptococcus neoformans, -9.91%.
Turning to `Cc1cccc(-c2nc(CSc3nc4ccccc4n4c(C)nnc34)c(C)o2)c1`, the Inhibition is on record as 10.71% with Klebsiella pneumoniae, 3.22% in the assay on Candida albicans and -23.71% with Cryptococcus neoformans.
On to `O=C(Cn1nc2c(Sc3ccccc3)nccn2c1=O)Nc1ccc2c(c1)OCCO2`, for which the results for the Inhibition with Klebsiella pneumoniae, in the assay with Candida albicans and with Cryptococcus neoformans were 12.02%, -0.06% and -3.83%, respectively.
In the case of `COc1ccc(N(Cc2cccc(Cl)c2)S(=O)(=O)c2ccc3nncn3c2)cc1`, the Inhibition in the assay with Klebsiella pneumoniae is reported as 12.52%; in the assay with Candida albicans, 3.54%; with Cryptococcus neoformans it was -3.69%.
On the same counts, the results for `COc1ccccc1N1CCN(C(=O)Cn2nc3ccc(-c4ccc(Cl)cc4)nn3c2=O)CC1` are 12.66%, -1.54% and -12.15%.
On the same counts, the results for `Cc1c(Cl)cccc1-n1ccn2c(SCC(=O)c3c[nH]c4ccccc34)nnc2c1=O` are 3.37%, 2.26% and -4.72%.
On the same counts, the results for `Cc1nnc2c(SCC(=O)Nc3ccc4c(c3)OCCO4)nc3ccccc3n12` are 9.06%, 1.7% and -7.59%.
For `CCc1nnc2c(S(=O)(=O)N(Cc3cc(F)cc(F)c3)c3ccccc3)cccn12`, the Inhibition in the assay with Klebsiella pneumoniae is recorded as 9.94%; in the assay on Candida albicans, 6.55%; in the assay on Cryptococcus neoformans it was -7.12%.
Take `Cc1ccc(NC(=O)Cn2nc3c(N4CCCC(C)C4)nccn3c2=O)cc1C` (stereo not drawn): the Inhibition is -5.74% in the assay with Klebsiella pneumoniae, 1.72% in the assay with Candida albicans and -9.99% in the assay on Cryptococcus neoformans.
On the same counts, the results for `CC(C)CCn1c(=O)c2sccc2n2c(=O)n(CCOc3ccccc3)nc12` are 15.26%, 12.41% and -11.28%.
Turning to `O=C(CSc1nc2ccccc2n2cnnc12)Nc1ccc2c(c1)OCO2`, the Inhibition in the assay with Klebsiella pneumoniae is on record as 0.58%; with Candida albicans it was 2.55%; with Cryptococcus neoformans, -24.91%.
For `CCOc1ccccc1NC(=O)Cn1nc2c3c4c(sc3ncn2c1=O)CCCC4`, the Inhibition is on record as 2.08% in the assay with Klebsiella pneumoniae, 2.9% with Candida albicans and -12.75% in the assay on Cryptococcus neoformans.
Regarding `O=C(Cn1nc2c(N3CCOCC3)nccn2c1=O)Nc1ccc(Cl)cc1F`, the figures for the Inhibition in the assay on Klebsiella pneumoniae, in the assay on Candida albicans and in the assay with Cryptococcus neoformans were 19.61%, 2.13% and -2.72%, respectively.
`COC(=O)c1cccc(NC(=O)Cn2nc3c(N4CCCCCC4)nccn3c2=O)c1`: the Inhibition is on record as 3.15% in the assay with Klebsiella pneumoniae, 2.05% in the assay with Candida albicans and -12.46% with Cryptococcus neoformans.
Take `CCc1nnc2c(S(=O)(=O)N(Cc3ccc(F)cc3)c3cccc(Cl)c3)cccn12`: the Inhibition was 0.19% with Klebsiella pneumoniae, 5.46% in the assay on Candida albicans and -7.67% in the assay with Cryptococcus neoformans.
